Records with an inconclusive call do not appear. Active and inactive are the calls of the source. How the source made its calls: active means hit-call score of the fitted dose curve at least 0.9, where 1 is the maximum; inconclusive means response in the unintended direction; inactive means score below 0.9.
Experiments:
[1] = molecular target: human Matrix Metalloproteinase-9 (MMP9), MMP9 (gene 4318) (UniProt P14780); assay: NVS_ENZ_hMMP9: NovaScreen (NVS) Enzymatic Assay for human Matrix Metalloproteinase-9 (MMP9) (AID 2283190);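 further: cell-free recombinant MMP9 protease activity read by fluorescent substrate signal; active means inhibition seen as loss of fluorescence signal versus DMSO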
Sequence of human Matrix Metalloproteinase-9 (MMP9), MMP9 (gene 4318) (P14780 whole entry, looked up): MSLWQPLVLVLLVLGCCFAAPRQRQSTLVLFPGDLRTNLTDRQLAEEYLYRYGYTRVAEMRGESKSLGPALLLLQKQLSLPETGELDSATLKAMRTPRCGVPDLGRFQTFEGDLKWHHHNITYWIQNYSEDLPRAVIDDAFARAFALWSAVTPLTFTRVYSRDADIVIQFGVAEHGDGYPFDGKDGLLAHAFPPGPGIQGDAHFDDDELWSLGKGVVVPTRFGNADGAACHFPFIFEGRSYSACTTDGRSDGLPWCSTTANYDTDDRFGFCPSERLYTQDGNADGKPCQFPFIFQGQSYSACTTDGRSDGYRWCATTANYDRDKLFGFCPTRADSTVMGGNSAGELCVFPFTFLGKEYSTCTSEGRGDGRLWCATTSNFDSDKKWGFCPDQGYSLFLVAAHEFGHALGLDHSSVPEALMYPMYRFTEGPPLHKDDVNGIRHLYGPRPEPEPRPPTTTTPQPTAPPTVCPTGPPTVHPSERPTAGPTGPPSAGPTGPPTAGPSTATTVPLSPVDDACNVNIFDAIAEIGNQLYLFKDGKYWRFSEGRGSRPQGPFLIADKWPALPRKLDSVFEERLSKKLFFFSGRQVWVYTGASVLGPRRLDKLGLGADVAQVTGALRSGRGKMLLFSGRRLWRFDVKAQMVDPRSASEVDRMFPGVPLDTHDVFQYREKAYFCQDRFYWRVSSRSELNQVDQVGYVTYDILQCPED
In short: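 Extracted enzyme, fluorescent substrate, 1 h post-dose read. Single conc 25 uM in duplicate, then concentration series for actives. Activity = signal loss relative to DMSO negative control.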

[2] = molecular target: Collagenase 3 (Homo sapiens) (UniProt P45452); assay: NVS_ENZ_hMMP13: NovaScreen (NVS) Enzymatic Assay for human Matrix Metalloproteinase-13 (MMP13) (AID 2283182)
In short: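 Recombinant MMP13 cleaving fluorescent substrate, cell-free, measured 1 h after dosing. Primary duplicate screen at 25 uM; actives tested in concentration-response up to 50 uM; loss of signal relative to DMSO.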

[3] = molecular target: human Matrix Metalloproteinase-2 (MMP2), MMP2 (gene 4313) (UniProt P08253); assay: NVS_ENZ_hMMP2: NovaScreen (NVS) Enzymatic Assay for human Matrix Metalloproteinase-2 (MMP2) (AID 2283184)
Sequence of human Matrix Metalloproteinase-2 (MMP2), MMP2 (gene 4313) (P08253 whole entry, looked up): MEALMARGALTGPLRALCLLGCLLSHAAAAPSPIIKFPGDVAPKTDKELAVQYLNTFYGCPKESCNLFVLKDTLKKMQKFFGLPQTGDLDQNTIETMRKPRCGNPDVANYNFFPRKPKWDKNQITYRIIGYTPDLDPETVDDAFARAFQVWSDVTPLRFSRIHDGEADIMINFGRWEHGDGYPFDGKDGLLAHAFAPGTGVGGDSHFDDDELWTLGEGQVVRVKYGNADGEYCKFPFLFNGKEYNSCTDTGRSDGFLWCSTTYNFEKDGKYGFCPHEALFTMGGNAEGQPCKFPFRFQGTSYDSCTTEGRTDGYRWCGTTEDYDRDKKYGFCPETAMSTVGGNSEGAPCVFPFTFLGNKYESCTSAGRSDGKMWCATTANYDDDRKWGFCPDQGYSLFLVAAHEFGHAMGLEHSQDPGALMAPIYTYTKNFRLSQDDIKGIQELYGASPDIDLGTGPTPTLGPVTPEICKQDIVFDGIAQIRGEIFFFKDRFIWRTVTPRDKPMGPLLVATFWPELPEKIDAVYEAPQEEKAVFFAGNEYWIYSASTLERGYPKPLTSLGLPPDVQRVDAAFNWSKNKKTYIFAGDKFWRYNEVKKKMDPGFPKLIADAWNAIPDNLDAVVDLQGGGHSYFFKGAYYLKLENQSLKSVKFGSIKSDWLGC
In short: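 Compounds first screened in duplicate at a single 25 uM, with actives followed up in concentration series. Recombinant human MMP2 cleaves a fluorogenic substrate; fluorescence taken at 1 h, inhibition fitted relative to DMSO.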

[4] = molecular target: human Phosphodiesterase 5 (PDE5), PDE5A (gene 8654) (UniProt O76074); assay: NVS_ENZ_hPDE5: NovaScreen (NVS) Enzymatic Assay for human Phosphodiesterase 5 (PDE5) (AID 2283194)
In short: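 Screening began in duplicate at 25 uM, with actives taken into concentration-response. Enzyme activity of recombinant PDE5 toward its substrate was measured at 1 h by fluorescence mobility-shift detection, relative to DMSO controls.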

[5] = molecular target: human Mitogen- and Stress-activated Protein Kinase-1 (Msk1), RPS6KA5 (gene 9252) (UniProt O75582); assay: NVS_ENZ_hMsk1: NovaScreen (NVS) Enzymatic Assay for human Mitogen- and Stress-activated Protein Kinase-1 (Msk1) (AID 2283187)
Sequence of human Mitogen- and Stress-activated Protein Kinase-1 (Msk1), RPS6KA5 (gene 9252) (O75582 whole entry, looked up): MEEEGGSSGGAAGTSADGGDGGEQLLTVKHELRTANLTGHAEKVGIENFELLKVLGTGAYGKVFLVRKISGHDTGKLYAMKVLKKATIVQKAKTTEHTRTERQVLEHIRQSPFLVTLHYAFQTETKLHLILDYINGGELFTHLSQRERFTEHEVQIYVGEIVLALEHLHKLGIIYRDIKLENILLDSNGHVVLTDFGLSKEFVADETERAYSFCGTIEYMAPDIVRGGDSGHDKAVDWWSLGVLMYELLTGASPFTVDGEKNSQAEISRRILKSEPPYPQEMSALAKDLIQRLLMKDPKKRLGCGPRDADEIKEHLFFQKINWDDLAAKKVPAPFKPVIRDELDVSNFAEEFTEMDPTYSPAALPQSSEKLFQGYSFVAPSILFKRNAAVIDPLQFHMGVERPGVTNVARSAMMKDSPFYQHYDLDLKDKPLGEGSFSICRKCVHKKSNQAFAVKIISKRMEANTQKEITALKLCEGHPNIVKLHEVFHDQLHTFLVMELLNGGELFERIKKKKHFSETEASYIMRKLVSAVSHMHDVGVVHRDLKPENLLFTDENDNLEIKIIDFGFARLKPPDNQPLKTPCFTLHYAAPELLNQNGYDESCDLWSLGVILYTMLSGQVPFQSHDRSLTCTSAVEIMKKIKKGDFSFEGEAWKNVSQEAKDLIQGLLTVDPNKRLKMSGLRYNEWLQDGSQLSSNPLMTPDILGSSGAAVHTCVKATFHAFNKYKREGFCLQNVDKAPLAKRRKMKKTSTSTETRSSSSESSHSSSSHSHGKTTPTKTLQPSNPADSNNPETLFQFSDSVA
In short: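 Chemicals first run in duplicate at 25 uM, with actives followed up in singleton concentration series to 50 uM maximum. Enzyme activity came from substrate/product mobility-shift separation with fluorescence detection after 1 h incubation of the recombinant protein.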

[6] = molecular target: human Phosphodiesterase 4A1 (PDE4A1), PDE4A (gene 5141) (UniProt P27815); assay: NVS_ENZ_hPDE4A1: NovaScreen (NVS) Enzymatic Assay for human Phosphodiesterase 4A1 (PDE4A1) (AID 2283191)
Sequence of human Phosphodiesterase 4A1 (PDE4A1), PDE4A (gene 5141) (P27815 whole entry, looked up): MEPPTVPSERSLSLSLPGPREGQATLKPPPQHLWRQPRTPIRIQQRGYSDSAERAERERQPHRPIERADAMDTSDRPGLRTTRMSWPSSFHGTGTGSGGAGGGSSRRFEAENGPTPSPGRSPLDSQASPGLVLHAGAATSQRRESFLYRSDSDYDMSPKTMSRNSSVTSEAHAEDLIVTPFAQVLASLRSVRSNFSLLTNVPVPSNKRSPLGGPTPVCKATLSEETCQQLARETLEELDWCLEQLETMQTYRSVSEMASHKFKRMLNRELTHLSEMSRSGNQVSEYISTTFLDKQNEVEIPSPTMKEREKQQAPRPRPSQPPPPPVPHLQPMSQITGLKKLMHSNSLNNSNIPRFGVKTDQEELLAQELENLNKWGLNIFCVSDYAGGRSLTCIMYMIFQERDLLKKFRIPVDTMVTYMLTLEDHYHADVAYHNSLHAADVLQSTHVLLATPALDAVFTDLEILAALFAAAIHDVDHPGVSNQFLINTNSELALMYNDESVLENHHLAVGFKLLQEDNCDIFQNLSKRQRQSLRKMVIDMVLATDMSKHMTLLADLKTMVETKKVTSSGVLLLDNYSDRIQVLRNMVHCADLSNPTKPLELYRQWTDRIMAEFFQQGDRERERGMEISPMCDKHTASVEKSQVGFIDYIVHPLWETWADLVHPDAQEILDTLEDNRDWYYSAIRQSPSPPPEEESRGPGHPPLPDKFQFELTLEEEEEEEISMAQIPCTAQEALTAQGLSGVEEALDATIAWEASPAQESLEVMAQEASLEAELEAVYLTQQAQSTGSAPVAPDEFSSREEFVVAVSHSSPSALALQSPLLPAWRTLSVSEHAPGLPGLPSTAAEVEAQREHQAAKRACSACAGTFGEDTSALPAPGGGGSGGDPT
In short: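 Fluorescent substrate turnover by recombinant PDE4A1 read after 1 h by mobility-shift separation. Primary duplicate screen at 25 uM; hits retested in concentration series with a 50 uM maximum, relative to DMSO.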

[7] = molecular target: cAMP-dependent protein kinase catalytic subunit alpha (Homo sapiens) (UniProt P17612); assay: NVS_ENZ_hPKA: NovaScreen (NVS) Enzymatic Assay for human Protein Kinase A (PKA) (AID 2283192)
In short: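 Cell-free kinase activity read by fluorescence after mobility-shift separation of substrate and product, 1 h post-dosing. Single-concentration duplicate screen (25 uM) preceded singleton concentration series (top 50 uM); loss of signal versus DMSO.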

[8] = molecular target: human Matrix Metalloproteinase-3 (MMP3), MMP3 (gene 4314) (UniProt P08254); assay: NVS_ENZ_hMMP3: NovaScreen (NVS) Enzymatic Assay for human Matrix Metalloproteinase-3 (MMP3) (AID 2283185)
Sequence of human Matrix Metalloproteinase-3 (MMP3), MMP3 (gene 4314) (P08254 whole entry, looked up): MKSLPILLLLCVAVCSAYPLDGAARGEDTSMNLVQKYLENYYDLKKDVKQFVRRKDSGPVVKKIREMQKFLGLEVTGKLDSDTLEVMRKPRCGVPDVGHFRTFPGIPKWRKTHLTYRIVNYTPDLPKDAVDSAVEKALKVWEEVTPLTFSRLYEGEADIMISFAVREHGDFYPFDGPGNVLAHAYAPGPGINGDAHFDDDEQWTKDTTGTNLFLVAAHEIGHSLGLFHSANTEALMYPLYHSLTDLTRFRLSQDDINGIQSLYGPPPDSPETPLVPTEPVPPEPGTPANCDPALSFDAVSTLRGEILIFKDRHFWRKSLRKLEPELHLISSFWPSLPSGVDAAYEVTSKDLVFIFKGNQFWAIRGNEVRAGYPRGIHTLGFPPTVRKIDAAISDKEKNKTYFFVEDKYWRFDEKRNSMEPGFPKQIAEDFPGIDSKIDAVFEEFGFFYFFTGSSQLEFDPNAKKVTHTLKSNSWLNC
In short: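 Fluorescent substrate turnover by recombinant MMP3 read after 1 h, signal loss scored against DMSO. Compounds first run in duplicate at 25 uM single dose, then actives confirmed by concentration series.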

[9] = molecular target: human Phosphodiesterase 10 (PDE10), PDE10A (gene 10846) (UniProt Q9Y233); assay: NVS_ENZ_hPDE10: NovaScreen (NVS) Enzymatic Assay for human Phosphodiesterase 10 (PDE10) (AID 2283195)
Sequence of human Phosphodiesterase 10 (PDE10), PDE10A (gene 10846) (Q9Y233 whole entry, looked up): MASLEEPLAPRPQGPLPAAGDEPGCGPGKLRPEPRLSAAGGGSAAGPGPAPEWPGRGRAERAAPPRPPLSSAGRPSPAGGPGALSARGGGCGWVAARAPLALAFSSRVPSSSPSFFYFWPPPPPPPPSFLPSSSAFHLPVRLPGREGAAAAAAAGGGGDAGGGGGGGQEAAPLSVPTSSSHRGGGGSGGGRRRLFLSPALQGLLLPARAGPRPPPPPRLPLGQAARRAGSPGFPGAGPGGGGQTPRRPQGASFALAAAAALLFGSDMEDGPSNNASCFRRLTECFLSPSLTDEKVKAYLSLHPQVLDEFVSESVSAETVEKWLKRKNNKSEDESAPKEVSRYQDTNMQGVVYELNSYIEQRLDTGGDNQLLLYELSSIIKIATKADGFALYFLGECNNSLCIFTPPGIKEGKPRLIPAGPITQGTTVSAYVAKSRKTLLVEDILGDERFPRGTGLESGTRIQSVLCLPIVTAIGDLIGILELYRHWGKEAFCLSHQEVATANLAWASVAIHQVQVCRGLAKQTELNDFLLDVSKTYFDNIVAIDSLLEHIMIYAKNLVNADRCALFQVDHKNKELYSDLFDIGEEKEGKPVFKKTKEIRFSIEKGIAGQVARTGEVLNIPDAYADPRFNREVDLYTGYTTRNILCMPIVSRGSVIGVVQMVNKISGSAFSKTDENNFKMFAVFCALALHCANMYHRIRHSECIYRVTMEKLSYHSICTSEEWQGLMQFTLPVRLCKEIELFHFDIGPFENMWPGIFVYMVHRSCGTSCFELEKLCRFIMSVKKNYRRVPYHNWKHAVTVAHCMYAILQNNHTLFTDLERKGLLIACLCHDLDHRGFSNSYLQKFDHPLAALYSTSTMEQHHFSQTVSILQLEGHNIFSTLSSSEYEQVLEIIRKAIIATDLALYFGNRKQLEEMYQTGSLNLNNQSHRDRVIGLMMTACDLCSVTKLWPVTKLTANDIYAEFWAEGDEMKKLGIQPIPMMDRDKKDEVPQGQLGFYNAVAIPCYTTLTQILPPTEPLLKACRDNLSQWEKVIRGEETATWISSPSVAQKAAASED
In short: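 Readout is fluorescence intensity following electrophoretic mobility-shift separation, 1 h after dosing of isolated PDE10A protein. Hits meeting a preset threshold at 25 uM went to concentration series (max 50 uM), analysed relative to DMSO.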

SMILES: CCCCN1C(=O)[C@@H]([C@H](O)C2CCCCC2)NC(=O)C12CCN(Cc1ccc(Oc3ccc(C(=O)O)cc3)cc1)CC2
- outcome [1]: inactive

SMILES: COCc1nnc(-c2ccc[n+]([O-])c2)n1-c1c(Cl)c(Cl)cc2[nH]c(=O)c(=O)[nH]c12
- AC50 [2]: 21.5 µM (active)
- AC50 [3]: 7.26 µM (active)
- outcome [4]: inactive

SMILES: NC(=O)N1c2ccccc2C=Cc2ccccc21
- outcome [4]: inactive

SMILES: CC(=O)c1ccccc1
- AC50 [3]: 26.7 µM (active)

SMILES: CCCC(CCC)C(=O)O
- outcome [5]: inactive
- outcome [6]: inactive
- outcome [7]: inactive

SMILES: O=S(=O)(O)c1ccc(N=Nc2c(O)ccc3cc(S(=O)(=O)O)ccc23)cc1
- AC50 [2]: 14.8 µM (active)
- AC50 [3]: 4.96 µM (active)
- AC50 [8]: 19.4 µM (active)

SMILES: CCCCCCCC/C=C\CCCCCCCC(=O)OC[C@@H](O)[C@H]1OC[C@H](O)[C@H]1O
- outcome [5]: inactive
- outcome [7]: inactive
- outcome [4]: inactive

SMILES: OC[C@H]1O[C@@](CO)(O[C@H]2O[C@H](CO)[C@@H](O)[C@H](O)[C@H]2O)[C@@H](O)[C@@H]1O
- outcome [3]: inactive

SMILES: Cc1nc(-c2ccccn2)ncc1C(=O)Nn1cc(C)c2cc(F)ccc21
- outcome [5]: inactive
- outcome [4]: inactive
- outcome [9]: inactive

SMILES: CCCCCCCCCCCCCCCCOS(=O)(=O)O
- AC50 [9]: 2.54 µM (active)

SMILES: C[C@@H](Oc1ccc(CNC(=O)c2cccnc2Oc2ccc3c(c2)OCO3)c(F)c1)C(=O)O
- AC50 [6]: 0.799 µM (active)
- AC50 [9]: 7.95 µM (active)

SMILES: Cc1cccc(O)c1C
- AC50 [1]: 5.08 µM (active)
